# Test results reported in the supplement of paper PMC13380429.
# A number with no mark means an inactive call.
# Tested on: Vero E6 infected with SARS-CoV-2
# Test: inhibition of SARS-CoV-2 cytopathic effect; higher = more antiviral protection, active = above 15
# Conditions: 48 h
Structure (SMILES),inhibition of SARS-CoV-2 cytopathic effect (1 nM) [%],inhibition of SARS-CoV-2 cytopathic effect (8.33 nM) [%],inhibition of SARS-CoV-2 cytopathic effect (100 nM) [%],inhibition of SARS-CoV-2 cytopathic effect (833.33 nM) [%],inhibition of SARS-CoV-2 cytopathic effect (10000 nM)
O=P(O)(O)CN(CCN(CP(=O)(O)O)CP(=O)(O)O)CP(=O)(O)O,-3.44,0.56,-0.33,2.43,-1.39%
CC(/C=C/C(=O)NO)=C\[C@@H](C)C(=O)c1ccc(N(C)C)cc1 [trichostatin-a],-3.04,-7.12,-16,-31,-31.1%
C[C@@H]1C(=O)O[C@H]2C[C@@]34[C@H]5C[C@@H](C(C)(C)C)[C@]36[C@@H](OC(=O)[C@@H]6O)O[C@@]4(C(=O)O5)[C@]21O [Ginkgolide A],3.54,2.25,2.7,1.3,-1.89%
CN(C)[C@@H]1C(O)=C(C(N)=O)C(=O)[C@@]2(O)C(O)=C3C(=O)c4c(O)cccc4[C@@](C)(O)[C@H]3[C@H](O)[C@@H]12 [oxytetracycline],-0.32,-3.1,-1.01,-0.96,-0.98%
CCCN(CCC)C(=O)C(CCC(=O)OCCCN1CCN(CCOC(=O)Cc2c(C)n(C(=O)c3ccc(Cl)cc3)c3ccc(OC)cc23)CC1)NC(=O)c1ccccc1 (stereo not given) [proglumetacin],-3.43,-2.43,-2.86,-4.91,-12.6%
O=C1[C@@H]2[C@H]3CC[C@H](C3)[C@@H]2C(=O)N1C[C@@H]1CCCC[C@H]1CN1CCN(c2nsc3ccccc23)CC1 [lurasidone],-0.28,0.05,1.73,3.11,-6.2%
c1ccc(NCc2ccc(CNc3ccccn3)cc2)nc1,0.1,0.65,-3.43,-0.24,-0.68%
O=Nc1ccc(O)c2ncccc12,3.04,-4.1,1.42,13.5,19.6% (active)
CN1CCN(CCCN2c3ccccc3Sc3ccc(Cl)cc32)CC1 [prochlorperazine],-0.92,0.64,0.48,-0.06,14.6%
COc1cc2c(NC3CCN(C4CCCCC4)CC3)nc(N3CCCN(C(C)C)CC3)nc2cc1OCCCN1CCCCC1,-0.42,1.56,0.26,-2.24,15%
CC(C)Oc1ccc(Cc2ccc(NC3=NCCN3)cc2)cc1,0.38,0.26,2.45,0.98,-0.97%
OCCN1CCN(CCCN2c3ccccc3Sc3ccc(C(F)(F)F)cc32)CC1 [fluphenazine],-8.05,-7.65,-6.69,-9.7,20.5% (active)
NCC(CS(=O)(=O)O)c1ccc(Cl)cc1 (stereo not given) [saclofen],0.43,0.42,-1.16,4.89,1.7%
COc1cc2c(cc1F)C(c1ccccc1Cl)=Nc1c(n[nH]c1C)N2,1.86,1.62,-1.34,2.98,2.4%
C#CCN(C)Cc1ccccc1 [pargyline],0,0.65,-1.02,-1.01,2.9%
O[C@@H]1CCCC[C@H]1N1CCC(c2ccccc2)CC1 (racemic) [vesamicol],0.17,1.74,0.78,1.42,1.14%
CC(=O)Nc1ccccc1 [acetanilide],-1.3,2.8,1.67,1.23,0.69%
OB1OCc2cc(F)ccc21 [tavaborole],-0.98,1.46,-1.21,2.11,-2.53%
